{"source": "PubChem BioAssay", "note": "Unmarked numbers belong to inactive results. Calls of active or inactive are those of the source. Rule as the data show it, unless noted: active = inhibition above about 28%; inactive = the rest."}
{"test_system": "not listed separately", "experiment": "StAR promoter reporter inhibitors, counter-screen for LRH-1 inverse agonist project, cell-based, luminescence, high throughput (AID 651611)", "settings": "StAR promoter luciferase reporter counterscreen, at 3.6 µM, active compounds read high"}
{"compound": "Cc1onc(-c2c(F)cccc2Cl)c1C(=O)O/N=C(\\N)c1ccc([N+](=O)[O-])o1", "inhibition": "11.6%"}
{"compound": "COc1ccc(CCNC(=O)CSc2nn3c(=O)c(C)nnc3s2)cc1OC", "inhibition": "8.26%"}
{"compound": "Nc1ccccc1Nc1ccncc1[N+](=O)[O-]", "inhibition": "0.62%"}
{"compound": "CCOC(=O)c1cc2sccc2n1CC(=O)Nc1ccc2c(c1)OCCO2", "inhibition": "7.97%"}
{"compound": "COc1cc2c(cc1OC)CN(C(=O)CN1C(=O)NC3(CCC(C)CC3)C1=O)CC2", "note": "(stereo not given)", "inhibition": "11.1%"}
{"compound": "CCc1cc(=O)oc2c(C)c(OCC(=O)NC3CC(C)(C)NC(C)(C)C3)ccc12", "inhibition": "4.17%"}
{"compound": "O=[N+]([O-])c1ccc(N2CCCCC2)nc1N1CCCCC1", "inhibition": "-13.2%"}
{"compound": "O=C(COc1cccc2c1CCNC2=O)Nc1cccc(C(F)(F)F)c1", "inhibition": "5.78%"}
{"compound": "Cc1ccc(SCC(=O)Nc2ccc(N3CCOCC3)cc2)cc1C", "inhibition": "-0.13%"}
{"compound": "CC(=O)Nc1ccc(NC(=O)COC(=O)Cc2c[nH]c3ccccc23)cc1", "inhibition": "18.8%"}
{"compound": "N#CCCn1cc(/C=N/NC(N)=S)c(-c2ccc(-c3ccccc3)cc2)n1", "inhibition": "28.7% (active)"}
{"compound": "OCCCNc1c2ccccc2nc2ccccc12", "inhibition": "13.1%"}
{"compound": "CC1(C)CC(=O)C=C(c2ccc3ncccc3c2)C1", "inhibition": "13.7%"}
{"compound": "COc1cc(NC(=O)CN2C(=O)NC(c3ccccc3)(c3ccccc3)C2=O)c(C)cc1[N+](=O)[O-]", "inhibition": "24.1%"}
{"compound": "O=C(COc1ccc(S(=O)(=O)N2CCCC2)cc1Cl)NCc1ccc2c(c1)OCO2", "inhibition": "26.1%"}
{"compound": "Cc1csc(=O)n1CCC(=O)OCC(=O)Nc1ccc(N2CCOCC2)cc1", "inhibition": "-7.54%"}
{"compound": "COc1ccc(OCCNC(=O)C2(C)CCN2Cc2ccc3ccccc3c2)cc1", "note": "(stereo not given)", "inhibition": "13.6%"}
{"compound": "N#Cc1ccc(NC(=O)COc2ccc(-n3cnnn3)cc2)cc1", "inhibition": "11.7%"}
{"compound": "Cc1cc(C)c2sc(NC(=O)c3ccc([N+](=O)[O-])o3)nc2c1", "inhibition": "-1.04%"}
{"compound": "Cc1ccc(CNC(=O)COc2ccc(C(=O)c3ccc(F)cc3)cc2)cc1", "inhibition": "17.6%"}
{"compound": "COc1ccc(NC(=O)Cn2nnc(C(=O)Nc3ccccc3C)c2N)cc1", "inhibition": "5.36%"}
{"compound": "CCC(c1nnnn1-c1c(C)cccc1C)N1CCN(c2ccc(C(F)(F)F)cc2[N+](=O)[O-])CC1", "note": "(stereo not given)", "inhibition": "7.27%"}
{"compound": "c1ccc(-n2nnnc2-c2cccc3ccccc23)cc1", "inhibition": "42% (active)"}
{"compound": "Cc1cc(OCC(=O)Nc2nccs2)c2c(C)cc(=O)oc2c1", "inhibition": "16.2%"}
{"compound": "CCCc1nc(SCC(=O)c2ccc(F)cc2)c2ccccc2n1", "inhibition": "5.26%"}
{"compound": "O=C(N/N=C/c1ccc([N+](=O)[O-])s1)c1ccccc1Br", "inhibition": "40.1% (active)"}
{"compound": "NNC(=O)C(Cc1ccc(O)cc1)N1Cc2ccccc2C1=O", "note": "(stereo not given)", "inhibition": "-1.94%"}
{"compound": "Cc1ccc(/C=C/S(=O)(=O)NCC(=O)OCC(=O)Nc2c(F)cccc2F)cc1", "inhibition": "26.3%"}
{"compound": "Cc1ccc(C)c(-c2cc(C(=O)N/N=C/c3cccnc3)c3ccccc3n2)c1", "inhibition": "9.19%"}
{"compound": "O=C(COc1ccc2c3c(c(=O)oc2c1)CCCC3)NCCCN1CCOCC1", "inhibition": "14.4%"}
{"compound": "Cc1ccnc2nc(C(=O)OCC(=O)Nc3ccc([N+](=O)[O-])cc3Br)nn12", "inhibition": "9.71%"}
{"compound": "CN(C)c1ccc(NC(=O)CN2CCC(NC(=O)C3CCCCC3)CC2)cc1", "inhibition": "12.2%"}
{"compound": "O=C(CN1C(=O)NC2(CCCCCC2)C1=O)Nc1ccc([N+](=O)[O-])cc1", "inhibition": "25.1%"}
{"compound": "CN(C)c1ccc(C(=O)OCC(=O)Nc2ccc(N3CCOCC3)cc2)cc1", "inhibition": "-5.42%"}
{"compound": "Cc1onc(-c2c(F)cccc2Cl)c1C(=O)c1ccccc1O", "inhibition": "7.24%"}
{"molecular_target": "Nuclear receptor subfamily 5 group A member 2 (Homo sapiens) (UniProt O00482)", "sequence (O00482 whole entry, looked up)": "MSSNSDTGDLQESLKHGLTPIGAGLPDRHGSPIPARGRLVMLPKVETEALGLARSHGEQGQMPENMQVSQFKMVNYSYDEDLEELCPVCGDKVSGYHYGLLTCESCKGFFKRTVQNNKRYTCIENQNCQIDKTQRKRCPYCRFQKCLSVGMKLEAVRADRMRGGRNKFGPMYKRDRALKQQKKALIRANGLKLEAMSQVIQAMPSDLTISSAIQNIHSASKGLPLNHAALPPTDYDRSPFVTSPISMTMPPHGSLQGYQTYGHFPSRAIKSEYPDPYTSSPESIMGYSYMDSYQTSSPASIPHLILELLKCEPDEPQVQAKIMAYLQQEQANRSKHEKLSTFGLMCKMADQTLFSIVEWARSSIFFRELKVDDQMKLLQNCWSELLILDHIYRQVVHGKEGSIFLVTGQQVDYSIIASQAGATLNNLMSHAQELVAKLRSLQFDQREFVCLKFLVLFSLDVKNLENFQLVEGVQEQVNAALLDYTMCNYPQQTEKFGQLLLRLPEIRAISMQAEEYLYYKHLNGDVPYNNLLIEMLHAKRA", "experiment": "LRH-1 (NR5A2) inverse agonists, retest, confirmation, cell-based, luminescence (AID 651613; in the data active = inhibition above about 42%;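 also: HEK293T cells co-transfected with LRH-1 and StAR promoter luciferase reporter; 0% = vehicle wells and 100% = parental cells lacking receptor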)", "settings": "cell-based LRH-1 luciferase reporter, inverse agonism; at 3.6 µM; active compounds read high"}
{"compound": "Cc1onc(-c2c(F)cccc2Cl)c1C(=O)O/N=C(\\N)c1ccc([N+](=O)[O-])o1", "inhibition": "70.9% (active)"}
{"compound": "COc1ccc(CCNC(=O)CSc2nn3c(=O)c(C)nnc3s2)cc1OC", "inhibition": "57.5% (active)"}
{"compound": "Nc1ccccc1Nc1ccncc1[N+](=O)[O-]", "inhibition": "55.8% (active)"}
{"compound": "CCOC(=O)c1cc2sccc2n1CC(=O)Nc1ccc2c(c1)OCCO2", "inhibition": "55.1% (active)"}
{"compound": "COc1cc2c(cc1OC)CN(C(=O)CN1C(=O)NC3(CCC(C)CC3)C1=O)CC2", "note": "(stereo not given)", "inhibition": "46% (active)"}
{"compound": "CCc1cc(=O)oc2c(C)c(OCC(=O)NC3CC(C)(C)NC(C)(C)C3)ccc12", "inhibition": "56.7% (active)"}
{"compound": "O=[N+]([O-])c1ccc(N2CCCCC2)nc1N1CCCCC1", "inhibition": "54.5% (active)"}
{"compound": "O=C(COc1cccc2c1CCNC2=O)Nc1cccc(C(F)(F)F)c1", "inhibition": "52.5% (active)"}
{"compound": "Cc1ccc(SCC(=O)Nc2ccc(N3CCOCC3)cc2)cc1C", "inhibition": "51.6% (active)"}
{"compound": "CC(=O)Nc1ccc(NC(=O)COC(=O)Cc2c[nH]c3ccccc23)cc1", "inhibition": "67.4% (active)"}
{"compound": "N#CCCn1cc(/C=N/NC(N)=S)c(-c2ccc(-c3ccccc3)cc2)n1", "inhibition": "52% (active)"}
{"compound": "OCCCNc1c2ccccc2nc2ccccc12", "inhibition": "107% (active)"}
{"compound": "CC1(C)CC(=O)C=C(c2ccc3ncccc3c2)C1", "inhibition": "52.2% (active)"}
{"compound": "COc1cc(NC(=O)CN2C(=O)NC(c3ccccc3)(c3ccccc3)C2=O)c(C)cc1[N+](=O)[O-]", "inhibition": "46% (active)"}
{"compound": "O=C(COc1ccc(S(=O)(=O)N2CCCC2)cc1Cl)NCc1ccc2c(c1)OCO2", "inhibition": "34%"}
{"compound": "Cc1csc(=O)n1CCC(=O)OCC(=O)Nc1ccc(N2CCOCC2)cc1", "inhibition": "54.1% (active)"}
{"compound": "COc1ccc(OCCNC(=O)C2(C)CCN2Cc2ccc3ccccc3c2)cc1", "note": "(stereo not given)", "inhibition": "45.2% (active)"}
{"compound": "N#Cc1ccc(NC(=O)COc2ccc(-n3cnnn3)cc2)cc1", "inhibition": "38.2%"}
{"compound": "Cc1cc(C)c2sc(NC(=O)c3ccc([N+](=O)[O-])o3)nc2c1", "inhibition": "54.4% (active)"}
{"compound": "Cc1ccc(CNC(=O)COc2ccc(C(=O)c3ccc(F)cc3)cc2)cc1", "inhibition": "51% (active)"}
{"compound": "COc1ccc(NC(=O)Cn2nnc(C(=O)Nc3ccccc3C)c2N)cc1", "inhibition": "41.4% (active)"}
{"compound": "CCC(c1nnnn1-c1c(C)cccc1C)N1CCN(c2ccc(C(F)(F)F)cc2[N+](=O)[O-])CC1", "note": "(stereo not given)", "inhibition": "18.6%"}
{"compound": "c1ccc(-n2nnnc2-c2cccc3ccccc23)cc1", "inhibition": "52.5% (active)"}
{"compound": "Cc1cc(OCC(=O)Nc2nccs2)c2c(C)cc(=O)oc2c1", "inhibition": "66.6% (active)"}
{"compound": "CCCc1nc(SCC(=O)c2ccc(F)cc2)c2ccccc2n1", "inhibition": "46.9% (active)"}
{"compound": "O=C(N/N=C/c1ccc([N+](=O)[O-])s1)c1ccccc1Br", "inhibition": "57.5% (active)"}
{"compound": "NNC(=O)C(Cc1ccc(O)cc1)N1Cc2ccccc2C1=O", "note": "(stereo not given)", "inhibition": "20.6%"}
{"compound": "Cc1ccc(/C=C/S(=O)(=O)NCC(=O)OCC(=O)Nc2c(F)cccc2F)cc1", "inhibition": "52% (active)"}
{"compound": "Cc1ccc(C)c(-c2cc(C(=O)N/N=C/c3cccnc3)c3ccccc3n2)c1", "inhibition": "51.1% (active)"}
{"compound": "O=C(COc1ccc2c3c(c(=O)oc2c1)CCCC3)NCCCN1CCOCC1", "inhibition": "44.6% (active)"}
{"compound": "Cc1ccnc2nc(C(=O)OCC(=O)Nc3ccc([N+](=O)[O-])cc3Br)nn12", "inhibition": "38.9%"}
{"compound": "CN(C)c1ccc(NC(=O)CN2CCC(NC(=O)C3CCCCC3)CC2)cc1", "inhibition": "62.6% (active)"}
{"compound": "O=C(CN1C(=O)NC2(CCCCCC2)C1=O)Nc1ccc([N+](=O)[O-])cc1", "inhibition": "63.1% (active)"}
{"compound": "CN(C)c1ccc(C(=O)OCC(=O)Nc2ccc(N3CCOCC3)cc2)cc1", "inhibition": "62% (active)"}
{"compound": "Cc1onc(-c2c(F)cccc2Cl)c1C(=O)c1ccccc1O", "inhibition": "51.3% (active)"}
